Compound activity from PubChem BioAssay.
KB-3-1 tox = qHTS assay for MDR1-selective chemotherapeutics: Primary screen using the parental adenocarcinoma cell KB-3-1; KB-3-1 viability, CellTiter-Glo ATP luminescence, 72 h; actives 1.4% (n = 400,000); Potency, µM (highest dose often 46.1 µM), hits mostly cytotoxic; AID 1347075, 2019; note: % is set by controls: 0 for no effect and ±100 for the full control effect; nearly all actives have a fitted effect of over 60% in size
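Screening of KB-3-1 cells (DMEM, 10% FBS, phenol-red free) ran from lowest to highest compound concentration; after 72 h at 37 °C viability was read luminescently and curves fitted.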
HT1080 IDH1KD tx = qHTS for induction of synthetic lethality in tumor cells producing 2HG: qHTS for the HT-1080-IDH1KD cell line. HT-1080 IDH1 knockdown viability, ATP luminescence, 48 h. Potency, µM (titrated, usually from 46.1 µM), for the others: at the highest dose activity, negative = toxicity, actives largely listed as cytotoxic. actives 2% (n = 360,000). AID 686971, 2013;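 note: 0% = DMSO wells and -100% = cell-free medium wells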
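Assay cells: HT-1080 with IDH1 knockdown, 750 per well, RPMI/5% FBS. Exposure: 48 h at 37 °C following 2 h pre-incubation. Read: CellTiter-Glo luminescence; fitted concentration-response, curve class assigned.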
KB-V1 MDR tox = qHTS assay for MDR1-selective chemotherapeutics: Primary screen using the drug-selected MDR subline cells KB-V1; Potency, µM (series often up to 46.1 µM), actives largely listed as cytotoxic; actives 3.4% (n = 400,000); KB-V1 MDR cells viability, CellTiter-Glo, 72 h; note: % is set by controls: 0 for no effect and ±100 for the full control effect; nearly all actives have a fitted effect of over 60% in size
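Following 72 h at 37 degrees C with compound, KB-V1 cell viability was read by CellTiter-Glo luminescence, medium being phenol-red-free DMEM plus 10% FBS; concentration-response parameters came from normalized, curve-fitted qHTS data.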
HT1080NT lethal = qHTS for induction of synthetic lethality in tumor cells producing 2HG: qHTS for the HT-1080-NT fibrosarcoma cell line | HT-1080-NT fibrosarcoma viability, CellTiter-Glo ATP luminescence, 48 h | Potency, µM (highest dose often 46.1 µM), for inactives: top-dose activity, negative = less viability, most hits filed as cytotoxic | actives 1.6% (n = 360,000) | AID 686970, 2013;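 note: NT is the 2HG producing partner of a matched IDH1 knockdown line; 0% = DMSO-treated cells and -100% = media-only wells without cells; nearly all actives have a fitted effect of over 55% in size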
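HT-1080-NT fibrosarcoma cells (2HG-overproducing), 750 cells/well in RPMI with 5% FBS, dosed after 2 h and incubated 48 h at 37C. CellTiter-Glo luminescence normalized to DMSO and no-cell wells; concentration-response curves fitted and classed.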
HepG2 viability = qHTS for Inhibitors of TGF-b: Cytotox Counterscreen; AID 588856, 2011; HepG2 CAGA-GFP viability, ATP luminescence, 18 h; actives 0.76% (n = 410,000); Potency, µM (top dose mostly 46.1 µM), for the others: at the highest dose activity change, negative = cytotoxicity, actives largely listed as cytotoxic
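HepG2 CAGA-GFP cells (1000/well, DMEM with 1% FBS) received compound, then TGF-beta at 500 pg/mL final, and were incubated 18 hours at 37 degrees C. Viability was read by CellTiter-Glo luminescence. Media-only wells were set as complete cell-killing and DMSO as no toxicity.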
TGFb inhibitor = qHTS for Inhibitors of TGF-b; AID 588855, 2011; HepG2 CAGA-GFP TGF-b/SMAD3 reporter, GFP fluorescence, 18 h; TGF-beta stimulated, 500 pg/mL final; actives 1.2% (n = 410,000); Potency, µM (top dose mostly 46.1 µM), without a hit: top-dose activity, negative = inhibition, actives largely listed as inhibitors; note: % is set by controls: 0 for no effect and ±100 for the full control effect; nearly all actives have a fitted effect of over 65% in size
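Smad-responsive CAGA-GFP expression was quantified in HEPG2 cells exposed to compounds and 500 pg/mL final TGF-beta for 18 h at 37 degrees C; unstimulated wells defined full inhibition.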
* = called active by the depositor. In the library only some 6.6% were active in any assay of this set; here they are far more common. Calls come from the whole dose curve; as a rule, active = well fitted curve in the direction sought with a large enough effect; inconclusive = small, poorly fitted or top-dose-only effect, or another doubt; inactive = no such curve, though single readings can be large; an effect the other way counts as inactive or inconclusive. Potency is the fitted concentration of half-maximal effect.

For O=C1[C@H]2[C@H](C=CC[C@H]2C(=O)N2CCN(c3ccccc3)CC2)CCN1Cc1ccccc1 the results were KB-3-1 tox inconclusive, HT1080 IDH1KD tx 0%, KB-V1 MDR tox inconclusive, HT1080NT lethal -3%, HepG2 viability -9% and TGFb inhibitor -11%.
For CC(C)(C)n1ncc2c(=O)n(CC(=O)NCc3ccco3)cnc21 the results were KB-3-1 tox inconclusive, HT1080 IDH1KD tx -25%, KB-V1 MDR tox inconclusive, HT1080NT lethal -11%, HepG2 viability -25% and TGFb inhibitor -57%.
Screening COc1cc2nc(N3CCOCC3)nc(NC3CCN(C)CC3)c2cc1OC returned HT1080 IDH1KD tx -16% and HT1080NT lethal 2%.
Screening Cc1ccc(S(=O)(=O)N2CCN(c3nc(-n4c(=O)[nH]c5ccccc54)nc4ccccc34)CC2)cc1 returned HT1080 IDH1KD tx -6% and HT1080NT lethal -8%.
For CC(Oc1cccc(Cl)c1)C(=O)Nc1ccc(S(=O)(=O)N(C)C2CCN(C)CC2)cc1 (centres undefined) the results were KB-3-1 tox inactive, HT1080 IDH1KD tx -7%, KB-V1 MDR tox 23µM*, HT1080NT lethal -1%, HepG2 viability -59% and TGFb inhibitor -23%.
`O=C(Nc1cc(C(F)(F)F)ccc1Cl)C(NCc1ccccc1)c1ccccc1` (centres undefined) gave KB-3-1 tox inactive, HT1080 IDH1KD tx 0%, KB-V1 MDR tox 21µM*, HT1080NT lethal -1%, HepG2 viability -22% and TGFb inhibitor -7%.
Screening CCOC(=O)c1c(C)oc2ccc(N(C(C)=O)S(=O)(=O)c3c(C)cc(C)cc3C)cc12 returned KB-3-1 tox 23µM*, KB-V1 MDR tox 4.1µM*, HepG2 viability -10% and TGFb inhibitor 7%.
For Cc1nc2cc(-c3ccccc3)sc2c(=O)n1N the results were KB-3-1 tox 3.7µM*, HT1080 IDH1KD tx 3.7µM*, KB-V1 MDR tox inactive, HT1080NT lethal 3.7µM*, HepG2 viability 7.1µM* and TGFb inhibitor -13%.
`C=CC(=O)Nc1cccc(Nc2nc(N[C@H]3CC[C@H](N(C)C)CC3)nc3c2ncn3C(C)C)c1` gave KB-3-1 tox 18µM*, HT1080 IDH1KD tx 0.65µM*, KB-V1 MDR tox inactive, HT1080NT lethal inconclusive, HepG2 viability -4% and TGFb inhibitor 0.71µM*.
CCc1nnc(NC(=O)CSc2nccn2-c2ccc(OC)cc2)s1 was read as HepG2 viability -20% and TGFb inhibitor -24%.
Screening COc1ccc(C(=O)N2CCN(c3cccc(Cl)c3)CC2)c(OC)c1 returned KB-3-1 tox 15µM*, HT1080 IDH1KD tx inconclusive, KB-V1 MDR tox inconclusive, HT1080NT lethal 15µM*, HepG2 viability 4% and TGFb inhibitor -9%.
Screening CC(C)(C)c1ccc(-c2noc(CCC(=O)Nc3cccc(Cl)c3)n2)cc1 returned KB-3-1 tox inactive, KB-V1 MDR tox inactive, HepG2 viability -16% and TGFb inhibitor -8%.
`Clc1ccc(-c2nnc3c4ccccc4nc(N4CCOCC4)n23)cc1Cl` gave KB-3-1 tox inactive, HT1080 IDH1KD tx -16%, KB-V1 MDR tox 2.6µM*, HT1080NT lethal -3%, HepG2 viability -39% and TGFb inhibitor 5%.
`COc1ccc(CCCNC(=O)C2Cc3c(-c4ccc(NC(C)=O)cc4)ccnc3O2)cc1` (centres undefined) gave KB-3-1 tox inconclusive, HT1080 IDH1KD tx 16µM*, KB-V1 MDR tox inactive, HT1080NT lethal inconclusive, HepG2 viability -25% and TGFb inhibitor 15%.
`Cc1ccc(CNC(=O)c2ccc(-c3nc(CN4CCc5ccccc54)c(C)o3)cc2)cc1` gave KB-3-1 tox inactive, KB-V1 MDR tox inconclusive, HepG2 viability 6% and TGFb inhibitor 2%.
`O=C(Nc1ccc(F)cc1C(F)(F)F)C1CCN(c2ncccn2)CC1` gave KB-3-1 tox inactive, KB-V1 MDR tox inactive, HepG2 viability 3% and TGFb inhibitor inconclusive.
Screening CCCCn1c(-c2csc3c2CCC(C)C3)n[nH]c1=S (centres undefined) returned KB-3-1 tox 21µM*, HT1080 IDH1KD tx inconclusive, KB-V1 MDR tox 15µM*, HT1080NT lethal inconclusive, HepG2 viability -50% and TGFb inhibitor inconclusive.
Screening COc1ccc(S(=O)(=O)N2CCC(C(=O)NCCOc3ccccc3F)CC2)cc1OC returned KB-3-1 tox inactive, HT1080 IDH1KD tx -10%, KB-V1 MDR tox 23µM*, HT1080NT lethal 2%, HepG2 viability 5% and TGFb inhibitor -3%.
For O=C(CCc1nc2ccccc2c(=O)[nH]1)NCCN1C(=O)S/C(=C\c2ccccc2Cl)C1=O the results were KB-3-1 tox inactive, HT1080 IDH1KD tx 1%, KB-V1 MDR tox inconclusive, HT1080NT lethal -2%, HepG2 viability -6% and TGFb inhibitor -7%.
For CCOc1ccccc1CNC(=O)c1ccc(Cn2c(SCc3ccccc3)nc3cccnc32)cc1 the results were KB-3-1 tox inconclusive, KB-V1 MDR tox inactive, HepG2 viability -18% and TGFb inhibitor inconclusive.
Screening O=C1CC(c2ccccc2)Cc2[nH]c(=O)c(-c3nc(-c4ccc(F)cc4)cs3)cc21 (centres undefined) returned KB-3-1 tox 4.6µM*, KB-V1 MDR tox inactive, HepG2 viability 2% and TGFb inhibitor inconclusive.
Cc1ccc2nc3c(cc2c1)CN(Cc1ccco1)C(=NCC1CCCO1)S3 (centres undefined) was read as KB-3-1 tox inconclusive, HT1080 IDH1KD tx 0%, KB-V1 MDR tox inconclusive, HT1080NT lethal 10%, HepG2 viability -17% and TGFb inhibitor 4%.
`Cc1ccc(S(=O)(=O)c2nc(S(C)(=O)=O)sc2N2CCCCCC2)cc1` gave KB-3-1 tox inactive, HT1080 IDH1KD tx -5%, KB-V1 MDR tox 6.5µM*, HT1080NT lethal 0%, HepG2 viability -11% and TGFb inhibitor -9%.
`Cc1cc2c(cc1C)C(c1cc(Br)ccc1F)CC(=O)N2` (centres undefined) gave KB-3-1 tox 8.2µM*, HT1080 IDH1KD tx inconclusive, KB-V1 MDR tox 13µM*, HT1080NT lethal inconclusive, HepG2 viability -34% and TGFb inhibitor inconclusive.
Cc1ccc(C)c(N2C(=O)N(Cc3ccccc3C)c3ccccc3S2(=O)=O)c1 was read as KB-3-1 tox inconclusive, KB-V1 MDR tox inactive, HepG2 viability -11% and TGFb inhibitor -23%.
